Measured values as given in publication PMC7862700, “An all-to-all approach to the identification of sequence-specific readers for epigenetic DNA modifications on cytosine”.

Legend:
Assay in all cases: DAPPL (digital affinity profiling via proximity ligation, sequencing); 10 mM Tris-HCl pH 7.5, 50 mM NaCl, 1 mM DTT, 4% glycerol, room temperature, 30 min; GST-TFs on glutathione beads, 16-mer random dsDNA library, 0.1% formaldehyde crosslink after washing; high values mean tight binding
Conditions in all cases: protein: recombinant; tags: N-terminal GST; dsDNA, one strand shown
ERF = target: T1, ERF (Homo sapiens, UniProt P50548 1-548)
T1 sequence: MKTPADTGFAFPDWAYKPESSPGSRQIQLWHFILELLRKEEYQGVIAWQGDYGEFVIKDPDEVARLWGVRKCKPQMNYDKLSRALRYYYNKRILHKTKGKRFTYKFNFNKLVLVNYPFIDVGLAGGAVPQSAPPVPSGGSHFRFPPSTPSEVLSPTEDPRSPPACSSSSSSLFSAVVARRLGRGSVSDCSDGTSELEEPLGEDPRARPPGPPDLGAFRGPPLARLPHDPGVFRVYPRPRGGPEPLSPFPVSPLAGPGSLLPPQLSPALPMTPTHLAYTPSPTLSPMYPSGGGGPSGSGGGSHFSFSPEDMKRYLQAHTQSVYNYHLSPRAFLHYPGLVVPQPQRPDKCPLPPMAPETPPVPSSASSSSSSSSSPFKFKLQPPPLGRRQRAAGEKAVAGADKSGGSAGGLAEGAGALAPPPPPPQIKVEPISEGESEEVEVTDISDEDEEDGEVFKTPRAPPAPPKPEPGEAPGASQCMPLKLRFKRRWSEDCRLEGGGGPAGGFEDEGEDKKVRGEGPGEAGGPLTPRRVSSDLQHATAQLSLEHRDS
Method in brief: (§1)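 Binding signal is each hexamer's read frequency for a factor divided by its frequency in the tag-only sample. The factors were GST-fused human transcription factors from yeast, captured on glutathione beads, DNA-barcoded and pooled with that sample. Pools were incubated with 200 nmole of a random double-stranded 16-mer DNA library in Tris/NaCl/DTT/glycerol buffer at room temperature for 30 min, then washed, crosslinked with 0.1% formaldehyde, proximity-ligated with BsaI/T4 ligase (1 h, 37 °C), PCR-amplified and sequenced on an Illumina NextSeq500.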

ETV3L = target: T2, ETV3L (Homo sapiens, UniProt Q6ZN32 1-361)
T2 sequence: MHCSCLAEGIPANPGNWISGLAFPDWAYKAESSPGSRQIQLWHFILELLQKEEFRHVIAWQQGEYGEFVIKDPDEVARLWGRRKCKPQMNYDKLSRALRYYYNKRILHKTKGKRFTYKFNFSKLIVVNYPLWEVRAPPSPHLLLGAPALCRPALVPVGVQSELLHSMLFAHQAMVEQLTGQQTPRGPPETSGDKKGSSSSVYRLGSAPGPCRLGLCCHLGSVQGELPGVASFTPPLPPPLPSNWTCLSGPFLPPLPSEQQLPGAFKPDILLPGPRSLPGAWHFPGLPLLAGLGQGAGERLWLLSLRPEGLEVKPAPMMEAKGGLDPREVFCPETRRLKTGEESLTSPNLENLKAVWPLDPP
Method in brief: as §1

ETS2 = target: T3, ETS2 (Homo sapiens, UniProt P15036 1-469)
T3 sequence: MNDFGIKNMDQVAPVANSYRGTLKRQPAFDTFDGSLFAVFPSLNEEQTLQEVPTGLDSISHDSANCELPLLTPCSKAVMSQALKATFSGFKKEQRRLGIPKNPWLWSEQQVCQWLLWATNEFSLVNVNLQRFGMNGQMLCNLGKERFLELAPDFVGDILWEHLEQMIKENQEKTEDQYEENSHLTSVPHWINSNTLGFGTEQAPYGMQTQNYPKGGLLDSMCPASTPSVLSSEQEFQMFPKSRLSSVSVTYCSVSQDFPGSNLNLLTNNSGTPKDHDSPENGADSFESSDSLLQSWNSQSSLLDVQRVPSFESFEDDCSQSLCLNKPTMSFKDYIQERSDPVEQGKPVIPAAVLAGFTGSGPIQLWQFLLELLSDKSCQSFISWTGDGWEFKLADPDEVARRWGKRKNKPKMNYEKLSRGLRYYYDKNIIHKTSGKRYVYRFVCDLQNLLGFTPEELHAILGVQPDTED
Method in brief: as §1

SPDEF = target: T4, SPDEF (Homo sapiens, UniProt O95238 1-335)
T4 sequence: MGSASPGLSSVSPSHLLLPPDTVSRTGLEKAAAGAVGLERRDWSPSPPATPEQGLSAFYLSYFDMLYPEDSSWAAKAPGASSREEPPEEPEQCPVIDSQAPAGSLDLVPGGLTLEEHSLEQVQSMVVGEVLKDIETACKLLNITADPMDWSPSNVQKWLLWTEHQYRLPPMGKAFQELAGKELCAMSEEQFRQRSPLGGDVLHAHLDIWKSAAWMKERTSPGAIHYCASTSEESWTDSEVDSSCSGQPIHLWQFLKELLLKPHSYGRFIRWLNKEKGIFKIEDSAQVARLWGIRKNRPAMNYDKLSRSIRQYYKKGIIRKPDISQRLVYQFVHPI
Method in brief: as §1

ETV7 = target: T5, ETV7 (Homo sapiens, UniProt Q9Y603 1-341)
T5 sequence: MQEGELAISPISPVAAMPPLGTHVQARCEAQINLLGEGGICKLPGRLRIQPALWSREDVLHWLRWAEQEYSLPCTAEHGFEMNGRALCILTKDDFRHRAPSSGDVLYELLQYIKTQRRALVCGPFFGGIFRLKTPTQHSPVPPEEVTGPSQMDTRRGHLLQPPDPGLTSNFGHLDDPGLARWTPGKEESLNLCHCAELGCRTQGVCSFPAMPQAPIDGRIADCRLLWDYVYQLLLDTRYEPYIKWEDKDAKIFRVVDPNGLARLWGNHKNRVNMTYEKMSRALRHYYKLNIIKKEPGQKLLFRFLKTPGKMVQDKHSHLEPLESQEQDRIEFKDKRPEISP
Method in brief: as §1

ELF5 = target: T6, ELF5 (Homo sapiens, UniProt Q9UKW6-2 1-255)
T6 sequence: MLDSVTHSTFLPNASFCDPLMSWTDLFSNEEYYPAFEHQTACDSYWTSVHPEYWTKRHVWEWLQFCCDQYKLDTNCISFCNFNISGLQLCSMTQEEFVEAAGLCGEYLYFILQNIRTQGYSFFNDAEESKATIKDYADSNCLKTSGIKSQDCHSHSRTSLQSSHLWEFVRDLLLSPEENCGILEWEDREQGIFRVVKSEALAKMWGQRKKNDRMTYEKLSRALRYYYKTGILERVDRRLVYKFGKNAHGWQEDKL
Method in brief: as §1

ETV3 = target: T7, ETV3 (Homo sapiens, UniProt P41162-2 1-143)
T7 sequence: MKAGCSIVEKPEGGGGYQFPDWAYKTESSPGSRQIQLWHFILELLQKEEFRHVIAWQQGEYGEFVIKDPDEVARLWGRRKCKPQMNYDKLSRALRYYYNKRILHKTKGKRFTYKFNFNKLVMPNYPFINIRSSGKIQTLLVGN
Method in brief: as §1

ETV6 = ETV6 (Homo sapiens, UniProt P41212 1-452)
Sequence of ETV6 (P41212 whole entry): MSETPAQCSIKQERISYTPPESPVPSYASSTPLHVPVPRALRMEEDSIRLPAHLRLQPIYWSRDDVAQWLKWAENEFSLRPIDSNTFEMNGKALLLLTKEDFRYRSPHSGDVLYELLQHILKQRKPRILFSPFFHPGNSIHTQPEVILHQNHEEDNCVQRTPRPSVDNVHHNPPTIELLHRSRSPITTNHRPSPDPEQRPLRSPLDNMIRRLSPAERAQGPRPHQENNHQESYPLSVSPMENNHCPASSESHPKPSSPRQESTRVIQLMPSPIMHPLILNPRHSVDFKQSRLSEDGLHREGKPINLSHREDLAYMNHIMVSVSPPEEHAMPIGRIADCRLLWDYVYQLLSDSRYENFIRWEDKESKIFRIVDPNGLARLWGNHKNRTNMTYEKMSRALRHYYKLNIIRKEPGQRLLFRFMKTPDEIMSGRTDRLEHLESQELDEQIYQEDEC
Method in brief: as §1

Row | Sequence | binding signal (ERF) | binding signal (ETV3L) | binding signal (ETS2) | binding signal (SPDEF) | binding signal (ETV7) | binding signal (ELF5) | binding signal (ETV3) | binding signal (ETV6)
1 | CGAATT | 1.28 fold enrichment (6-mer frequency, TF over GST control) | 1.28 fold enrichment (6-mer frequency, TF over GST control) | 1.14 fold enrichment (6-mer frequency, TF over GST control) | 1.28 fold enrichment (6-mer frequency, TF over GST control) | 1.31 fold enrichment (6-mer frequency, TF over GST control) | 1.17 fold enrichment (6-mer frequency, TF over GST control) | 1.22 fold enrichment (6-mer frequency, TF over GST control) | 1.08 fold enrichment (6-mer frequency, TF over GST control)
2 | TCATCA | 1.23 fold enrichment (6-mer frequency, TF over GST control) | 1.18 fold enrichment (6-mer frequency, TF over GST control) | 1.15 fold enrichment (6-mer frequency, TF over GST control) | 1.12 fold enrichment (6-mer frequency, TF over GST control) | 1.15 fold enrichment (6-mer frequency, TF over GST control) | 1.16 fold enrichment (6-mer frequency, TF over GST control) | 1.22 fold enrichment (6-mer frequency, TF over GST control) | 1.08 fold enrichment (6-mer frequency, TF over GST control)
3 | CTCTAA | 1.44 fold enrichment (6-mer frequency, TF over GST control) | 1.37 fold enrichment (6-mer frequency, TF over GST control) | 1.32 fold enrichment (6-mer frequency, TF over GST control) | 1.19 fold enrichment (6-mer frequency, TF over GST control) | 1.27 fold enrichment (6-mer frequency, TF over GST control) | 1.34 fold enrichment (6-mer frequency, TF over GST control) | 1.24 fold enrichment (6-mer frequency, TF over GST control) | 1.26 fold enrichment (6-mer frequency, TF over GST control)
4 | TCCAAA | 1.14 fold enrichment (6-mer frequency, TF over GST control) | 1.18 fold enrichment (6-mer frequency, TF over GST control) | 1.16 fold enrichment (6-mer frequency, TF over GST control) | 1.15 fold enrichment (6-mer frequency, TF over GST control) | 1.14 fold enrichment (6-mer frequency, TF over GST control) | 1.15 fold enrichment (6-mer frequency, TF over GST control) | 1.2 fold enrichment (6-mer frequency, TF over GST control) | 1.14 fold enrichment (6-mer frequency, TF over GST control)
5 | CTGCAG | 1.07 fold enrichment (6-mer frequency, TF over GST control) | 1.18 fold enrichment (6-mer frequency, TF over GST control) | 1.18 fold enrichment (6-mer frequency, TF over GST control) | 1.1 fold enrichment (6-mer frequency, TF over GST control) | 1.13 fold enrichment (6-mer frequency, TF over GST control) | 1.09 fold enrichment (6-mer frequency, TF over GST control) | 1.07 fold enrichment (6-mer frequency, TF over GST control) | 1.11 fold enrichment (6-mer frequency, TF over GST control)
6 | TATAAC | 1.18 fold enrichment (6-mer frequency, TF over GST control) | 1.21 fold enrichment (6-mer frequency, TF over GST control) | 1.25 fold enrichment (6-mer frequency, TF over GST control) | 1.25 fold enrichment (6-mer frequency, TF over GST control) | 1.26 fold enrichment (6-mer frequency, TF over GST control) | 1.25 fold enrichment (6-mer frequency, TF over GST control) | 1.25 fold enrichment (6-mer frequency, TF over GST control) | 1.19 fold enrichment (6-mer frequency, TF over GST control)
7 | CTCAAA | 1.11 fold enrichment (6-mer frequency, TF over GST control) | 1.16 fold enrichment (6-mer frequency, TF over GST control) | 1.2 fold enrichment (6-mer frequency, TF over GST control) | 1.14 fold enrichment (6-mer frequency, TF over GST control) | 1.14 fold enrichment (6-mer frequency, TF over GST control) | 1.16 fold enrichment (6-mer frequency, TF over GST control) | 1.2 fold enrichment (6-mer frequency, TF over GST control) | 1.21 fold enrichment (6-mer frequency, TF over GST control)
8 | CTCGCG | 1.41 fold enrichment (6-mer frequency, TF over GST control) | 1.44 fold enrichment (6-mer frequency, TF over GST control) | 1.47 fold enrichment (6-mer frequency, TF over GST control) | 1.4 fold enrichment (6-mer frequency, TF over GST control) | 1.38 fold enrichment (6-mer frequency, TF over GST control) | 1.42 fold enrichment (6-mer frequency, TF over GST control) | 1.42 fold enrichment (6-mer frequency, TF over GST control) | 1.36 fold enrichment (6-mer frequency, TF over GST control)
9 | ACCATA | 1.15 fold enrichment (6-mer frequency, TF over GST control) | 1.25 fold enrichment (6-mer frequency, TF over GST control) | 1.17 fold enrichment (6-mer frequency, TF over GST control) | 1.17 fold enrichment (6-mer frequency, TF over GST control) | 1.11 fold enrichment (6-mer frequency, TF over GST control) | 1.15 fold enrichment (6-mer frequency, TF over GST control) | 1.19 fold enrichment (6-mer frequency, TF over GST control) | 1.16 fold enrichment (6-mer frequency, TF over GST control)
10 | TTAATC | 1.19 fold enrichment (6-mer frequency, TF over GST control) | 1.21 fold enrichment (6-mer frequency, TF over GST control) | 1.29 fold enrichment (6-mer frequency, TF over GST control) | 1.26 fold enrichment (6-mer frequency, TF over GST control) | 1.1 fold enrichment (6-mer frequency, TF over GST control) | 1.18 fold enrichment (6-mer frequency, TF over GST control) | 1.24 fold enrichment (6-mer frequency, TF over GST control) | 1.21 fold enrichment (6-mer frequency, TF over GST control)
11 | AACAGG | 1.16 fold enrichment (6-mer frequency, TF over GST control) | 1.15 fold enrichment (6-mer frequency, TF over GST control) | 1.13 fold enrichment (6-mer frequency, TF over GST control) | 1.31 fold enrichment (6-mer frequency, TF over GST control) | 1.15 fold enrichment (6-mer frequency, TF over GST control) | 1.24 fold enrichment (6-mer frequency, TF over GST control) | 1.25 fold enrichment (6-mer frequency, TF over GST control) | 1.29 fold enrichment (6-mer frequency, TF over GST control)
12 | TAACGA | 1.03 fold enrichment (6-mer frequency, TF over GST control) | 1.04 fold enrichment (6-mer frequency, TF over GST control) | 1.12 fold enrichment (6-mer frequency, TF over GST control) | 1.16 fold enrichment (6-mer frequency, TF over GST control) | 1.1 fold enrichment (6-mer frequency, TF over GST control) | 1.06 fold enrichment (6-mer frequency, TF over GST control) | 1.06 fold enrichment (6-mer frequency, TF over GST control) | 1.08 fold enrichment (6-mer frequency, TF over GST control)
